Data on 28 compounds can be found in PubChem BioAssay.

Activity calls are given as the source filed them.

A short description of the assay: S. pombe growth modifiers, basal conditions – strain 972, OD600, 24 h, no modulator, primary screen (AID 1090).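 Also: basal condition with compound alone and no growth modifier present; test concentration not given here.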 Particulars: S. pombe 972 growth, higher = more signal, called active from +8 up or from −8 down.
As to `O=C1C=C[C@@H](O)[C@@H]2[C@@H]3C(=O)N(C4CCCCC4)C(=O)[C@@H]3CC[C@@H]12`, the z-score was -1.32 (inactive).

As for `C[C@@H]1CC[C@H]2C(=O)OC(Cc3ccccc3)CN2[C@H]1c1ccc(Br)cc1` (stereo partly drawn), the z-score is -6.77 (inactive).

`O=C1[C@H]2[C@H]3[C@H](O)[C@H](O)CC(=NO[C@@H]4O[C@H](CO)[C@@H](O)[C@H](O)[C@H]4O)[C@H]3CC[C@H]2C(=O)N1c1ccc(F)cc1F`: the z-score was -0.352 (inactive).

In the case of `COc1ccc(COC(=O)NN=C2C[C@@H](O)[C@@H](O)[C@@H]3[C@@H]4C(=O)N([C@@H](C)c5ccccc5)C(=O)[C@@H]4CC[C@H]23)cc1`, the z-score is -0.0145 (inactive).

Consider `CC(=O)OC[C@H]1O[C@H](CC=NO[C@H](C)c2cn([C@@H]3COC[C@H]3O)nn2)C=C[C@@H]1OC(C)=O`, for which the z-score is -0.535 (inactive).

With `COc1ccc(O[C@H]2C=C[C@@H](c3ccccc3)O[C@@H]2CO)cc1`, the z-score is -1.27 (inactive).

In the case of `CCOC(=O)[C@H](Cc1ccccc1)NC(=O)CCC1CC(OC(=O)NCCc2ccc(F)cc2)CC2(CCCC(COC(=O)NCCOc3ccccc3)O2)O1` (stereo partly drawn), the z-score is 0.549 (inactive).

For the compound `O=C1C[C@@H](O)[C@@H](O)[C@@H]2[C@@H]3C(=O)N(C4CCCCC4)C(=O)[C@@H]3CC[C@@H]12`, the z-score was -0.509 (inactive).

Consider `CC(CCN1CCCCc2nc(C)c(C)cc21)=NO[C@@H](C)c1cc(-c2c(C)cc(C)cc2C)no1`, for which the z-score is -10.2 (active).

Take `CCOC(=O)[C@H](CC(C)C)NC(=O)CCC1CC(OC(=O)NCc2ccc3c(c2)OCO3)CC2(CCCC(COC(=O)NCCOc3ccccc3)O2)O1` (stereo partly drawn): the z-score was 0.774 (inactive).

`C=CC[C@@H]1C=C[C@H](ON=C(C)CCN2CCCc3nc(C)c(C)cc32)[C@@H](CO)O1`: the z-score was 0.323 (inactive).

Regarding `O=C1CCCC=C1C(O)C1CCCCC1` (stereo not drawn), the z-score is 0.214 (inactive).

With `CO[C@H]1COC(=O)CC=C[C@H](C)[C@H](OC)COC(=O)[C@@H](C)NC(=O)CC=C[C@@H]1C`, the z-score was -0.391 (inactive).

As for `COC(=O)CC=C[C@@H](C)[C@@H](C=NOC[C@@H](C)[C@H](OCc1ccccc1)C(C)C)OC`, the z-score is -0.466 (inactive).

With `CC(C)CON=C1C[C@@H](O)[C@@H](O)[C@@H]2[C@@H]3C(=O)N(C(C)(C)C)C(=O)[C@@H]3CC[C@@H]12`, the z-score was -0.182 (inactive).

With `CC1(C)O[C@H]2OC([C@H](O)CON3C(=O)c4ccccc4C3=O)[C@H](O)[C@H]2O1` (stereo partly drawn), the z-score was -0.344 (inactive).

`CCOC(=O)CCN1C(=O)[C@H]2[C@H]3[C@H](O)[C@H](O)CC(=NNC(=O)OCC)[C@H]3CC[C@H]2C1=O`: the z-score is -1.45 (inactive).

Turning to `CCN(CC)CC(O)CN1CCCCc2nc(C)c(C)cc21` (stereo not drawn), the z-score was -1.34 (inactive).

Consider `CC(C)=NO[C@@H](C)c1cn([C@H](CO)Cc2ccccc2)nn1`, for which the z-score was -2.29 (inactive).

For the compound `O=C(NN=C1C[C@@H](O)[C@@H](O)[C@@H]2[C@@H]3C(=O)N(Cc4ccccc4)C(=O)[C@@H]3CC[C@H]12)OCc1ccccc1`, the z-score was -0.815 (inactive).

In the case of `CCOC(=O)CCN1C(=O)[C@H]2[C@H]3[C@H](O)[C@H](O)CC(=NOCC=C(C)CCC=C(C)C)[C@H]3CC[C@H]2C1=O`, the z-score was -0.215 (inactive).

`CC(=O)OC[C@H]1O[C@@H](ON=C2[C@H]3CCn4c(=O)n(-c5ccccc5)c(=O)n4[C@H]3[C@H](O)[C@@H]3O[C@H]23)[C@H](OC(C)=O)[C@@H](OC(C)=O)[C@@H]1OC(C)=O`: the z-score was -0.598 (inactive).

Regarding `O=C1CCCC=C1C(O)COCc1ccccc1` (stereo not drawn), the z-score was -0.233 (inactive).

With `C[C@H]1CC[C@@H](C(=O)O)N[C@@H]1c1cccc(N2CCCC2=O)c1`, the z-score is 0.0026 (inactive).

In the case of `COC(=O)[C@H](C)NC(=O)CCC1CC(OC(=O)NCc2ccc3c(c2)OCO3)CC2(CCCC(COC(=O)NCCCN3CCCC3=O)O2)O1` (stereo partly drawn), the z-score is 0.642 (inactive).

In the case of `CC(C)(C)N1C(=O)[C@H]2[C@@H]3C(=CC[C@H]2C1=O)C(=O)[C@H]1O[C@H]1[C@H]3O`, the z-score is -4.57 (inactive).

As to `CCOC(=O)NN=C1C[C@@H](O)[C@@H](O)[C@@H]2[C@@H]3C(=O)N(C[C@@H]4CCCO4)C(=O)[C@@H]3CC[C@H]12`, the z-score was -0.318 (inactive).

For the compound `CC(C)=CCCC(C)=CCON=C1C[C@@H](O)[C@@H](O)[C@@H]2[C@@H]3C(=O)N(Cc4ccc5c(c4)OCO5)C(=O)[C@@H]3CC[C@H]12`, the z-score was 0.197 (inactive).
